Test results taken from PubChem BioAssay (NCI).
The panel holds about 83,000 compounds, 20% with a hit somewhere; the sample as a whole holds those more often.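 Cell lines were cultured in 96-well plates, exposed to a single compound concentration, and assessed for percent growth 48 hours later.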 Values without a mark were called inactive. Active and inactive are the calls of the source.

test system: UO-31 renal; assay: NCI-60 one-dose screen, 48 h (100 = growth as untreated, 0 = no growth, -100 = all killed); conditions: 10 µM unless noted
Protocol: Growth inhibition of the UO-31 human tumor cell line is measured as a screen for anti-cancer activity. Cells are grown in 96 well plates and exposed to the test compound for 48 hours. Compounds are tested at a single concentration, which is 10^-5 M for most compounds. The reported endpoint is percent growth (GI% or GIPRCNT), where numbers from 0 - 100% represent growth inhibition, and numbers from -100% - 0 represent cell death. For example, a value of 40 represents 60% growth inhibition. A value of 0 means no net growth occurred over the course of the experiment. A value of -40 indicates 40% of cells at the beginning of the experiment died by the end of the experiment. A value of -100 means all cells are dead at the end of the experiment.
NCI-60 Human Tumor Cell Lines Screen was performed using the standard one-dose NCI protocol, which is described in more detail at https://dtp.cancer.gov/discovery_development/nci-60/default.htm.
Compounds with GIPRCNT values below 10 were considered active. Activity score was based on GIPRCNT using the following formula: […]
Score is 0 for GIPRCNT values of 100 or above, 50 for GIPRCNT values of 0, and 100 for GIPRCNT values of -100.

Compared with `CC(CN1CCCCC1)C(=O)c1ccccc1` (stereo not given), `S=C(Cc1ccc2c(c1)CCCC2)N1CCOCC1` is lower in growth: 92.4% for the first, 92.2% for the second.

Going from `COc1cc(-c2nc(N3CCN(C)CC3)c3ccccc3n2)cc(OC)c1OC` to `COc1ccc2[nH]c(O)c(/C=c3/cc4c(c(-c5cc(OC)c(OC)c(OC)c5)n3)=Nc3ccccc3-4)c2c1`, the growth rises from 45% to 51.5%.

Compared with `Cc1cc(C)c(-c2c(C)cc(C)cc2CBr)c(CBr)c1`, `Cc1cc(C)c2c(-c3nnc(N)s3)cc(=O)oc2c1` is higher in growth: 75.9% for the first, 88% for the second.

Compared with `CN(c1ccccc1)c1ccc2c(c1)OCCC21CC1Nc1cnccc1C(=O)O` (stereo not given), `C[C@H](NC(=O)[C@@H]1CSSC[C@@H](NC(=O)c2nc3ccccc3cc2O)C(=O)NCC(=O)N1C)c1ccccc1` is lower in growth: 87.4% for the first, 63.8% for the second.

Going from `COCCN(C(=O)c1ccc(F)cc1F)c1c(N)n(Cc2ccccc2)c(=O)[nH]c1=O` to `CCOc1ccccc1-c1cc(-c2cccs2)c(C#N)c(=O)[nH]1`, the growth falls from 83.4% to 68.8%.

Compared with `C=C(C)[C@@H]1CC[C@]2(C)[C@H](CC=C3[C@@H]4CC(C)(C)CC[C@]4(C(N)=O)CC[C@]32C)[C@@]1(C)CCC#N`, `CC(=O)[C@@H]1CC[C@]2(COS(=O)(=O)c3ccc(C)cc3)CC[C@]3(C)[C@H](CC[C@@H]4[C@@]5(C)CCCNC(C)(C)[C@@H]5CC[C@]43C)[C@@H]12` is higher in growth: 17.6% for the first, 66.3% for the second.

Going from `Cc1cc(NCc2cc(Nc3ccnc4cc(Cl)ccc34)ccc2F)nc(Cl)n1` to `Cc1cc(Cl)nc(NCc2cc(Nc3ccnc4cc(Cl)ccc34)ccc2F)n1`, the growth rises from 30% to 44%.

Going from `CCN1C(=O)N(CC)C2Nn3c(s/c(=C\c4cccc([N+](=O)[O-])c4)c3=O)=NC21` (stereo not given) to `COc1ccc(NC(=O)CSc2nc(C)c(C(C)=O)n2-c2ccc([N+](=O)[O-])cc2)cc1`, the growth rises from 56.8% to 83.6%.

Going from `N#Cc1c(-c2cccc(Cl)c2)cc(-c2cccc(Cl)c2)[nH]c1=O` to `Cc1ccc2nc3ccccc3c(NCc3ccccc3)c2c1`, the growth falls from 74% to 18.3%.

Compared with `COC(=O)CCC1=C(C)C2=NC1=CC1=NC(=CC3=NC(=Cc4[nH]c(/c(=C(/C)O)c4C)=C2)C(C(C)=O)=C3C)C(C)=C1CCC(=O)OC`, `COc1cccc(/C=C/C(=O)c2c(C)nc3ccccc3c2/C=C/c2ccc(C)cc2)c1OC` is lower in growth: 100% for the first, 54.3% for the second.

Going from `Cc1ccccc1NC(=O)N/C(N)=N/c1nc(-c2cccc([N+](=O)[O-])c2)cs1` to `NC(N)=Nc1nc2ccccc2n2c1nc1ccccc12`, the growth falls from 58.1% to 34.3%.

First: CCCCCCCCCCCCCCCCCCOc1ccccc1CC(=O)OCCC[N+](C)(C)C
Second: CCCCC1CCCCN1C(=O)OCC (stereo not given)
The growth of the first is higher: 90.1% for the first, 88.7% for the second.

First: CC(=O)O[C@]1(C(C)=O)CCC2C3C[C@H](C)C4=CC(=O)CC[C@]4(C)C3CC[C@@]21C (stereo not given in full)
Second: COc1ccc(NC(=O)CSc2nnc(-c3cc(-c4ccc(S(N)(=O)=O)cc4)nc4ccccc34)n2-c2ccccc2)cc1
The growth of the first is lower: 65.6% for the first, 74.5% for the second.

First: O=[N+]([O-])c1ccc(-c2cc(-c3ccc(Nc4nc(Nc5ccc(Cl)cc5)nc(Nc5ccc(Cl)cc5)n4)cc3)no2)cc1
Second: O=C(c1ccccc1)c1c(/C=C/c2ccc(Cl)cc2)nc2ccccc2c1/C=C/c1cccs1
The growth of the first is lower: 78.8% for the first, 82.9% for the second.

First: O=C1c2cccc(NCCN=Cc3cc([N+](=O)[O-])ccc3O)c2C(=O)c2c(NCCN=Cc3cc([N+](=O)[O-])ccc3O)cccc21
Second: COc1cc2nc(Cl)nc(Nc3ccc(S(=O)(=O)Nc4nccs4)cc3)c2cc1OC
The growth of the first is lower: 76.5% for the first, 85.4% for the second.

For `Cc1cc(N2CCCC2)nc(NCc2cc(Nc3ccnc4cc(Cl)ccc34)ccc2F)n1`, the growth was -59.1% (active).
In the case of `C=C1C(=O)O[C@H]2[C@H]1CC/C(COC(=O)C(=O)c1c[nH]c3ccccc13)=C\CC[C@@]1(C)O[C@@H]21`, the growth is reported as -93.3% (active).
For `COc1ccc(-c2cc(-c3ccc(Nc4nc(Nc5ccc(Cl)cc5)nc(Nc5ccc(Cl)cc5)n4)cc3)nc(N)c2C#N)cc1`, the growth was -46.7% (active).
`O=C1CC(N2C(=O)/C(=C/C(Cl)=C\c3ccc([N+](=O)[O-])cc3)SC2=S)C(=O)N1c1ccc(O)cc1` (stereo not given) was tested, and the growth was -75.2% (active).
In the case of `C[C@H]1[C@H]2[C@H]3CC[C@@H]4[C@@]5(C)C/C(=C/c6cccnc6)C(=O)C(C)(C)[C@@H]5CC[C@@]4(C)[C@]3(C)CC[C@]23CO[C@]1(C)[C@@H](C(=O)/C=C\c1cccnc1)C3`, the growth is reported as -97.3% (active).
In the case of `C#Cc1cccc(NC(=O)c2ccc(NC(=O)CCl)cc2)c1`, the growth is reported as -99.2% [8.25 µM] (active).
`COC(=O)[C@]12CC[C@@H](C)[C@H](C)[C@@H]1C1=CC[C@@H]3[C@@]4(C)C(C=O)=C[C@@](C)(COC(=O)c5ccco5)C4=CC[C@@]3(C)[C@]1(C)CC2` was tested, and the growth was -55.3% (active).
In the case of `Fc1c[c-]c(-c2ccccn2)c(F)c1.[CH3-].[Pt+2].c1ccc(P(C[PH+](c2ccccc2)c2ccccc2)c2ccccc2)cc1`, the growth is reported as -98.2% (active).
With `CCOc1ccccc1-n1c(CN2CCN(C(=O)COc3ccc(CNCCCCCCN4C5CCCC4CC(OC(=O)Nc4cc(C)ccc4OC)C5)cc3)CC2)nc2ccccc2c1=O` (stereo not given) the growth was -98.5% (active).

With `COc1nc2c(c(=O)n1C)CN(c1ccccc1)C(=O)CN2C` the growth was 26% [100 µM].
